Data taken from PubChem BioAssay (NCI).
The panel holds about 79,000 compounds, 15% with a hit somewhere; the sample as a whole holds those more often. Activity calls are given as the source filed them. Cut-off read from the data, not from the text of the source: active = growth inhibition above about 70%; inactive = the rest.

Tests used:
[1] = NCI Yeast Anticancer Drug Screen. Data for the mec2-1 strain (AID 157); settings: S. cerevisiae mec2-1 strain, hits give high values
Procedure, shortened: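 Readout is yeast growth inhibition, normalised to vehicle-treated controls, in the mec2-1 strain exposed to compound.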

[2] = NCI Yeast Anticancer Drug Screen. Data for the rad14 strain (AID 159);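 note: 0% = growth of vehicle-treated control cultures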; settings: S. cerevisiae rad14 strain growth inhibition, hits give high values
Procedure, shortened: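 Test compounds were applied to a repair-deficient yeast strain. Its growth was then compared with that of cultures given vehicle alone, and inhibition was expressed relative to those controls.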

[3] = NCI Yeast Anticancer Drug Screen. Data for the sgs1 mgt1 strain (AID 161);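 note: 0% = growth of cultures given vehicle only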; settings: S. cerevisiae sgs1 mgt1 strain, hits give high values
Procedure, shortened: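 Yeast cells carrying a defined DNA-repair defect were exposed to test compounds. Growth inhibition was measured relative to vehicle-treated controls.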

[4] = NCI Yeast Anticancer Drug Screen. Data for the CLN2oe strain (AID 163);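 note: 0% = growth of vehicle-only control cultures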; settings: S. cerevisiae CLN2oe strain, hits give high values
Procedure, shortened: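 Values reflect how much compound exposure reduced yeast growth, referenced to vehicle-exposed cells. Assay organism is a strain with a defined genetic change affecting cell-cycle control.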

[5] = NCI Yeast Anticancer Drug Screen. Data for the cln2 rad14 strain (AID 165);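 note: 0% = growth equal to vehicle treated cultures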; settings: S. cerevisiae cln2 rad14 strain, hits give high values
Procedure, shortened: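 Relative to vehicle controls, growth inhibition of compound-treated cln2 rad14 yeast was recorded.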

[6] = NCI Yeast Anticancer Drug Screen. Data for the bub3 strain (AID 167); settings: S. cerevisiae bub3 mutant strain, hits give high values
Procedure, shortened: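 Yeast carrying a defined mutation is treated with each compound, and growth is compared with that of vehicle-exposed cells to give inhibition.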

[7] = NCI Yeast Anticancer Drug Screen. Data for the wt2 strain (AID 169);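 note: 0% = growth of vehicle-treated yeast cultures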; settings: S. cerevisiae wt2 strain growth inhibition, hits give high values
Procedure, shortened: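 Values express reduction in yeast growth under compound treatment, referenced to vehicle-treated cells.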

[8] = NCI Yeast Anticancer Drug Screen. Data for the mlh1 strain (AID 171);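 note: 0% = growth of vehicle-treated control cultures of the same strain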; settings: S. cerevisiae mlh1 strain growth inhibition, hits give high values
Procedure, shortened: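 Steps: expose the defined-mutant yeast strain to compound; expose a parallel culture to vehicle; measure growth; express compound effect as inhibition relative to the vehicle culture.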

[9] = NCI Yeast Anticancer Drug Screen. Data for the sgs1 strain (AID 173);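 note: 0% = growth of vehicle-only control cultures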; settings: S. cerevisiae sgs1 mutant, hits give high values
Procedure, shortened: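 Treat defined-mutant yeast with compound; measure growth; calculate inhibition relative to vehicle-treated cells.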

[10] = NCI Yeast Anticancer Drug Screen. Data for the mlh1 rad18 strain (AID 175); settings: S. cerevisiae mlh1 rad18 strain growth inhibition, hits give high values
Procedure, shortened: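 Test agents were incubated with a yeast strain of defined genotype (DNA damage repair defect). Inhibition of growth was derived by comparison with vehicle-exposed cultures.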

[11] = NCI Yeast Anticancer Drug Screen. Data for the rad18 strain (AID 177); settings: S. cerevisiae rad18 mutant growth inhibition, hits give high values
Procedure, shortened: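 A genetically defined yeast mutant impaired in DNA damage repair was treated with test compounds, then its growth was measured against cultures receiving vehicle alone.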

[12] = NCI Yeast Anticancer Drug Screen. Data for the rad52 strain (AID 147);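 note: 0% = growth of vehicle-treated control cultures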; settings: S. cerevisiae rad52 mutant growth inhibition, hits give high values
Procedure, shortened: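 Screen used a yeast mutant impaired in DNA repair. After compound exposure, growth was measured. Values reflect inhibition compared with vehicle-treated cells.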

[13] = NCI Yeast Anticancer Drug Screen. Data for the wt1 strain (AID 149);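 note: 0% = growth of vehicle-treated wt1 cultures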; settings: S. cerevisiae wt1 strain (SPY 50644) growth inhibition, hits give high values
Procedure, shortened: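 wt1 yeast, compound-treated; % growth inhibition vs vehicle control.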

[14] = NCI Yeast Anticancer Drug Screen. Data for the mgt1 strain (AID 153); settings: S. cerevisiae mgt1 mutant growth inhibition, hits give high values
Procedure, shortened: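 Genetically defined yeast (mgt1) treated with compound; inhibition of growth expressed against vehicle-treated controls.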

[15] = NCI Yeast Anticancer Drug Screen. Data for the rad50 strain (AID 155);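 note: 0% = growth of vehicle-only cultures of the same strain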; settings: S. cerevisiae rad50 strain growth inhibition, hits give high values
Procedure, shortened: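 Genetically altered yeast (DNA repair pathway); compound treatment; growth inhibition vs vehicle ctrl.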

[16] = at 5.0 µM (retest, dose inferred, filed as 0.5)
[17] = at 50.0 µM (retest, dose inferred, filed as 5.0)

Measured: growth inhibition

Clc1cccc(C(Nc2nncs2)Nc2nncs2)c1Cl
inactive: [1]; at 100.0 µM 51% | [2]; at 1.2 µM -2% | [2]; at 3.7 µM -2% | [2]; at 11.0 µM 2% | [2]; at 33.0 µM 19% | [3]; [16] 1% | [3]; [17] 50% | [3]; at 50.0 µM 66.5% | [4]; at 1.2 µM -1% | [4]; at 3.7 µM -2% | [4]; at 11.0 µM -1% | [4]; at 33.0 µM 9% | [4]; at 100.0 µM 34% | [5]; [16] -3% | [5]; [17] 25% | [5]; at 50.0 µM -2.6% | [6]; at 1.2 µM 0% | [6]; at 3.7 µM 0% | [6]; [16] -6% | [6]; at 11.0 µM 0% | [6]; at 33.0 µM 12% | [6]; [17] 14% | [6]; at 50.0 µM -20.6% | [7]; at 1.2 µM -2% | [7]; at 3.7 µM 8% | [7]; at 11.0 µM 1% | [7]; at 33.0 µM 19% | [7]; at 100.0 µM 54% | [8]; at 1.2 µM -1% | [8]; at 3.7 µM 0% | [8]; at 11.0 µM 3% | [8]; at 33.0 µM 16% | [8]; at 100.0 µM 49% | [9]; at 1.2 µM -1% | [9]; at 3.7 µM 3% | [9]; at 11.0 µM 16% | [9]; at 33.0 µM 51% | [10]; [16] 3% | [10]; [17] 57% | [10]; at 50.0 µM 55.3% | [11]; at 1.2 µM -4% | [11]; at 3.7 µM 6% | [11]; at 11.0 µM 14% | [11]; at 33.0 µM 42%
active: [2]; at 100.0 µM 71% | [6]; at 100.0 µM 77% | [9]; at 100.0 µM 86% | [11]; at 100.0 µM 87%

O=C(CCCN1CCC(O)(c2ccc(Cl)cc2)CC1)c1ccc(F)cc1
inactive: [12]; at 1.2 µM 13% | [12]; at 3.7 µM 6% | [12]; at 11.0 µM 27% | [12]; at 33.0 µM 31% | [12]; at 100.0 µM 38% | [13]; at 1.2 µM 0% | [13]; at 3.7 µM 7% | [13]; at 11.0 µM 13% | [13]; at 33.0 µM 23% | [13]; at 100.0 µM 14% | [14]; at 1.2 µM 17% | [14]; at 3.7 µM 30% | [14]; at 11.0 µM 40% | [14]; at 33.0 µM 58% | [14]; at 100.0 µM 65% | [15]; at 1.2 µM 24% | [15]; at 3.7 µM -8% | [15]; [16] 58% | [15]; at 11.0 µM 69% | [15]; at 33.0 µM 64% | [15]; at 100.0 µM 69% | [1]; at 1.2 µM 19% | [1]; at 3.7 µM 19% | [1]; [16] 33% | [1]; at 11.0 µM 29% | [1]; at 33.0 µM 36% | [1]; at 100.0 µM 41% | [2]; at 1.2 µM 50% | [2]; at 3.7 µM 69% | [3]; [16] 60% | [4]; at 1.2 µM 27% | [4]; at 3.7 µM 31% | [4]; at 11.0 µM 37% | [4]; at 33.0 µM 44% | [4]; at 100.0 µM 49% | [5]; [16] 43% | [6]; at 1.2 µM 38% | [6]; at 3.7 µM 41% | [6]; [16] 48% | [6]; at 11.0 µM 39% | [6]; at 33.0 µM 51% | [6]; at 50.0 µM 66.2% | [6]; at 100.0 µM 59% | [7]; at 1.2 µM 0% | [7]; at 3.7 µM 21% | [7]; at 11.0 µM 18% | [7]; at 33.0 µM 24% | [7]; at 100.0 µM 24% | [8]; at 1.2 µM 11% | [8]; at 3.7 µM 16% | [8]; at 11.0 µM 27% | [8]; at 33.0 µM 34% | [8]; at 100.0 µM 44% | [9]; at 1.2 µM 15% | [9]; at 3.7 µM 23% | [9]; at 11.0 µM 46% | [9]; at 33.0 µM 43% | [9]; at 100.0 µM 52% | [10]; [16] 35% | [10]; at 50.0 µM 66% | [11]; at 1.2 µM 37% | [11]; at 3.7 µM 37% | [11]; at 11.0 µM 44% | [11]; at 33.0 µM 58% | [11]; at 100.0 µM 64%
active: [15]; [17] 99% | [15]; at 50.0 µM 82.8% | [1]; [17] 100% | [1]; at 50.0 µM 77.7% | [2]; at 11.0 µM 78% | [2]; at 33.0 µM 83% | [2]; at 100.0 µM 86% | [3]; [17] 100% | [3]; at 50.0 µM 91.4% | [5]; [17] 99% | [5]; at 50.0 µM 70.8% | [6]; [17] 99% | [10]; [17] 99%

CC(=O)SCCC[Si](C)(C)CCCSC(C)=O
active: [3]; at 50.0 µM 70.8%
inactive: [12]; at 1.2 µM -1% | [12]; at 3.7 µM 2% | [12]; at 11.0 µM 7% | [12]; at 33.0 µM 28% | [12]; at 100.0 µM 53% | [13]; at 1.2 µM -3% | [13]; at 3.7 µM -5% | [13]; at 11.0 µM -7% | [13]; at 33.0 µM 4% | [13]; at 100.0 µM 31% | [14]; at 1.2 µM -4% | [14]; at 3.7 µM -4% | [14]; at 11.0 µM -5% | [14]; at 33.0 µM 7% | [14]; at 100.0 µM 39% | [15]; at 1.2 µM 1% | [15]; at 3.7 µM 2% | [15]; [16] -1% | [15]; at 11.0 µM 5% | [15]; at 33.0 µM 21% | [15]; [17] 51% | [15]; at 50.0 µM 55.2% | [15]; at 100.0 µM 44% | [1]; at 1.2 µM -3% | [1]; at 3.7 µM -3% | [1]; [16] -2% | [1]; at 11.0 µM -5% | [1]; at 33.0 µM 3% | [1]; [17] 46% | [1]; at 50.0 µM 53.6% | [1]; at 100.0 µM 35% | [2]; at 1.2 µM -3% | [2]; at 3.7 µM 0% | [2]; at 11.0 µM 0% | [2]; at 33.0 µM 14% | [2]; at 100.0 µM 39% | [3]; [16] 1% | [3]; [17] 63% | [4]; at 1.2 µM -4% | [4]; at 3.7 µM -6% | [4]; at 11.0 µM -7% | [4]; at 33.0 µM 13% | [4]; at 100.0 µM 48% | [5]; [16] -6% | [5]; [17] 54% | [5]; at 50.0 µM 39% | [6]; at 1.2 µM -1% | [6]; at 3.7 µM 3% | [6]; [16] 10% | [6]; at 11.0 µM 3% | [6]; at 33.0 µM 23% | [6]; [17] 61% | [6]; at 50.0 µM 65.7% | [6]; at 100.0 µM 47% | [7]; at 1.2 µM -1% | [7]; at 3.7 µM -9% | [7]; at 11.0 µM -6% | [7]; at 33.0 µM 5% | [7]; at 100.0 µM 33% | [8]; at 1.2 µM -4% | [8]; at 3.7 µM -3% | [8]; at 11.0 µM -2% | [8]; at 33.0 µM 21% | [8]; at 100.0 µM 51% | [9]; at 1.2 µM -2% | [9]; at 3.7 µM 22% | [9]; at 11.0 µM 4% | [9]; at 33.0 µM 29% | [9]; at 100.0 µM 48% | [10]; [16] -2% | [10]; [17] 58% | [10]; at 50.0 µM 64.7% | [11]; at 1.2 µM -5% | [11]; at 3.7 µM 1% | [11]; at 11.0 µM 3% | [11]; at 33.0 µM 19% | [11]; at 100.0 µM 51%
